Data reported in the supplement of paper PMC6555819.

Assays:
Test in all cases: PBM binding z-score (relative to random genomic background probes); higher = stronger binding; sequences stand for … in GC…GCGATTGACAGCGTAGAATGAAGG
[1] = tested on: FXR:RXRa (NR concentration 270 nM, RXRa partner concentration 90 nM)
Outline: (§1)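 Probes were double-stranded and carried 34-nt variable regions with direct-repeat seeds, single-nucleotide variants, half-site ablations and random human genomic background sequences, printed on custom Agilent 4×180K protein-binding microarrays. Arrays were incubated 1 h with ligand-free nuclear receptor dimers in PBS pH 7.4, 2% milk, 0.02% Triton X-100, 1 mM DTT, 0.2 mg/mL BSA and 0.4 mg/ml salmon testes DNA. Antibodies against each partner (one per run) detected binding, and scanned fluorescence was regression-normalized. Binding z-scores use the random background probes as reference.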

[2] = tested on: LXRa:RXRa (NR concentration 270 nM, RXRa partner concentration 90 nM)
Outline: as §1

[3] = tested on: LXRa homodimer (NR concentration 270 nM)
Outline: as §1

[4] = tested on: LXRb:RXRa (NR concentration 270 nM, RXRa partner concentration 90 nM)
Outline: as §1

[5] = tested on: LXRb homodimer (NR concentration 270 nM)
Outline: as §1

[6] = tested on: PPARa:RXRa (NR concentration 270 nM, RXRa partner concentration 90 nM)
Outline: as §1

[7] = tested on: PPARg:RXRa (NR concentration 180 nM, RXRa partner concentration 90 nM)
Outline: as §1

[8] = tested on: PPARg:RXRa 270nM:90nM, anti-RXR (NR concentration 270 nM, RXRa partner concentration 90 nM)
Outline: as §1

[9] = tested on: PPARg:RXRa 30nM:10nM, anti-RXR (NR concentration 30 nM, RXRa partner concentration 10 nM)
Outline: as §1

[10] = tested on: PPARg:RXRa 90nM:30nM, anti-RXR (NR concentration 90 nM, RXRa partner concentration 30 nM)
Outline: as §1

[11] = tested on: PPARg:RXRa DBDmut IVT, anti-RXR (DBD mutation: RXRa K156A/R161A, NR concentration 270 nM, RXRa partner concentration 90 nM)
Outline: as §1

[12] = tested on: PPARg:RXRa IVT, anti-PPARg (NR concentration 270 nM, RXRa partner concentration 90 nM)
Outline: as §1

[13] = tested on: PPARg DBDmut:RXRa IVT, anti-PPARg (DBD mutation: PPARg1 K132A/R137A, NR concentration 270 nM, RXRa partner concentration 90 nM)
Outline: as §1

[14] = tested on: PPARg DBDmut IVT, anti-PPARg (DBD mutation: PPARg1 K132A/R137A, NR concentration 270 nM)
Outline: as §1

[15] = tested on: PPARg homodimer (NR concentration 180 nM)
Outline: as §1

[16] = tested on: PXR:RXRa (NR concentration 270 nM, RXRa partner concentration 90 nM)
Outline: as §1

[17] = tested on: PXR homodimer (NR concentration 270 nM)
Outline: as §1

[18] = tested on: RARa:RXR (NR concentration 270 nM, RXRa partner concentration 90 nM)
Outline: as §1

[19] = tested on: RARa homodimer (NR concentration 270 nM)
Outline: as §1

[20] = tested on: RARb:RXRa (NR concentration 270 nM, RXRa partner concentration 90 nM)
Outline: as §1

Sequence | PBM binding z-score [1] | PBM binding z-score [2] | PBM binding z-score [3] | PBM binding z-score [4] | PBM binding z-score [5] | PBM binding z-score [6] | PBM binding z-score [7] | PBM binding z-score [8] | PBM binding z-score [9] | PBM binding z-score [10] | PBM binding z-score [11] | PBM binding z-score [12] | PBM binding z-score [13] | PBM binding z-score [14] | PBM binding z-score [15] | PBM binding z-score [16] | PBM binding z-score [17] | PBM binding z-score [18] | PBM binding z-score [19] | PBM binding z-score [20]
CCTACTGGGCCAAGGCCATTGATCAGTCAAAGCA | -0.412 | -0.51 | -0.664 | -0.606 | -0.891 | -0.0978 | 0.449 | 0.724 | -0.7 | -0.174 | 2.95 | 2.89 | -0.753 | -1.61 | 0.0949 | -0.456 | -0.233 | -0.557 | -0.85 | 0.554
ATCGCAAGGTCGACGAGGTGAGTATACACCGTTT | 1.64 | 1.32 | -0.778 | 1.06 | -0.359 | 2.74 | 1.28 | 0.926 | -0.0262 | 0.379 | -0.013 | 1.1 | 0.104 | 0.00511 | 0.0263 | 1.89 | 0.566 | 2.55 | -0.403 | 2.49
ATCTCTAGGTAAAGATAGTTCAGGGAATGCAAAT | 0.392 | 3.65 | 0.565 | 0.755 | 0.535 | 1.06 | 0.543 | 0.544 | 0.404 | 0.317 | 2.05 | 1.37 | 1.02 | 0.575 | 0.895 | 0.937 | 0.399 | 0.601 | 1.17 | 0.787
TCATAGAGGTAAAGGTGAAAGTCGAACGATATGA | 1.13 | 1.35 | -0.575 | 1.3 | -0.862 | 3.63 | 3.74 | 5.04 | 3.97 | 4.88 | 2.03 | 3.05 | 0.77 | 0.323 | 0.369 | 1.15 | -0.365 | 2.03 | 0.137 | 2.19
TCGAGTAGGTTACCGATGGGGCATTCAGCTTTCT | 0.211 | 0.803 | -0.358 | 0.678 | -0.864 | 1.29 | 0.217 | 1.3 | 1.26 | 1.3 | 3.39 | 2.48 | -0.681 | -0.945 | -0.276 | -0.00678 | -0.759 | 0.377 | -0.625 | 0.88
GCTAGTTGGTCAGTAAAAGGTCACACACCGGTCG | 3.43 | 4.13 | 4.61 | 3.79 | 0.823 | 4.31 | 3.03 | 4.23 | 2.21 | 4.37 | 1.12 | 2.86 | -0.0862 | 0.91 | 4.27 | 4.95 | 1.3 | 5.91 | 3.23 | 4.19
GCTTGTAGATCATGGTTAAGAAAGACTAAGCTAA | -0.444 | -0.5 | -0.382 | -0.729 | -0.647 | -0.285 | -0.054 | 0.171 | -0.126 | -0.187 | 0.856 | 0.283 | 0.687 | -0.0333 | 0.17 | -0.334 | -0.29 | -0.161 | -0.00288 | -0.371
ACTAGGAGGCCAAGGGTCACTCAAGATTAGTCCG | 2.82 | 3.11 | 0.119 | 2.83 | 0.0149 | 4.59 | 8.49 | 7.94 | 7.43 | 8.35 | 1.26 | 3.95 | -0.025 | -0.509 | 3.03 | 3.57 | 0.414 | 4.7 | 1.03 | 3.64
TCTCGGTGGACACGAAAGGTCAGAGCTCGACATC | 2.46 | 3.58 | 2.21 | 3.1 | -0.0844 | 3.69 | 1.16 | 2.93 | 2.55 | 2.78 | 1.22 | 1.82 | -0.273 | -0.543 | 3.39 | 3.87 | 0.441 | 4.59 | -0.0957 | 3.86
CATACGGGGTCAGCTAGGCCAGAGTAGGGACGGC | 7.18 | 5.6 | 0.0211 | 4.81 | 1.12 | 6.17 | 7.29 | 6.63 | 3.71 | 5.39 | 2.55 | 4.45 | 1.49 | 1.86 | 2.4 | 4.79 | 0.529 | 5.51 | 0.858 | 4.84
ATCGAAAGGTCGTGAGTTGAGTATACAGAAAGGC | 4.98 | 3.53 | 0.0498 | 2.99 | 0.743 | 4.84 | 3.55 | 3.9 | 1.82 | 2.85 | -0.00462 | 1.66 | 1.4 | 1.03 | 1.91 | 3.2 | 0.152 | 3.9 | 0.363 | 3.82
GCTAGCAGGCCATTTGGGTCACTGAATGACGGGC | -0.0182 | -0.185 | -0.885 | -0.0353 | -0.763 | 1.33 | 0.576 | 0.447 | -0.489 | -0.116 | 1.8 | 2.35 | -0.118 | -0.738 | -0.224 | 0.537 | -0.19 | 0.876 | -0.661 | 1.49
GTACCAAGGTGAATAGGTCGTGGATGAGTAGGCG | 1.25 | 1.07 | -0.132 | 0.395 | -0.586 | 2.47 | 1.85 | 2.35 | 0.297 | 1.3 | 2.1 | 2.87 | 0.27 | -0.568 | 1.84 | 0.978 | -0.029 | 2.11 | 0.457 | 2.09
CCAGACGGGTGAGAAGGTAACTCAGCCTCGATTA | -0.446 | -0.488 | -0.527 | -0.4 | -1.08 | 0.109 | 0.208 | 0.0448 | -0.616 | -0.191 | 0.114 | 0.156 | -1.55 | -1.37 | 0.298 | -0.708 | -0.553 | -0.463 | -0.518 | -0.128
